Assay outcomes from PubChem BioAssay.
In the library only some 32% were active in any assay of this set; here they are far more common.
CYP2C19 act: increases human CYP2C19 enzyme activity | recombinant CYP2C19, luciferin-H EGE luminescence; stronger effect = higher value; 0 = fully inhibited enzyme, 1 = untreated enzyme | AID 1025 | P33261 | 96,000 tested, under 10 active | activation factor at 5 µM;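 active = activation factor of at least 2 at 5 µM in the primary screen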;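 note: 0 = wells with 2.5 mM tranylcypromine and 1 = vehicle-only wells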
Target sequence (P33261 whole entry, looked up): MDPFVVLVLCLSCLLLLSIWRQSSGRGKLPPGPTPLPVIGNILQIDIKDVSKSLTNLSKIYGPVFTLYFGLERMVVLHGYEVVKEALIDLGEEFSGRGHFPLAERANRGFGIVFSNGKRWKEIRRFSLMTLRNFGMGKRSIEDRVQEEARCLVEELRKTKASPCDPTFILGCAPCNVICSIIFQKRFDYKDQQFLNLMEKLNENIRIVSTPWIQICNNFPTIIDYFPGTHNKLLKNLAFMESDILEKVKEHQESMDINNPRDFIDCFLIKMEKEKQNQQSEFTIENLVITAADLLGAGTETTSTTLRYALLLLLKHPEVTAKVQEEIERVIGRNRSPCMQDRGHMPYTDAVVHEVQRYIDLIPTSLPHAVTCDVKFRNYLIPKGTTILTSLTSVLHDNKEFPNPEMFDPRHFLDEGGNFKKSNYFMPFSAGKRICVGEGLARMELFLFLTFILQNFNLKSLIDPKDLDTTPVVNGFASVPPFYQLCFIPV
CYP2C19 inh: inhibitors of human CYP2C19; CYP2C19 Supersomes, luciferin-H EGE luminescence, 30 min; inhibition, % at 5 µM; hit rate 21% among 96,000; AID 778;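 active = CYP2C19 inhibition above a set limit at 5 µM in the primary screen, cut at about 50% in these data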;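 note: plate controls were negative control wells for no effect and 2.5 mM tranylcypromine positive control for full effect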
CYP2C9 inh: inhibitors of human CYP2C9. hit rate 20% among 96,000. P11712. CYP2C9 Supersomes, luciferin-H conversion, luminescence. inhibition, % at 5 µM. AID 777;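 active = blocking of liver enzyme CYP2C9 beyond about 50% at 5 µM, limit read from the data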
CYP2C9 activ: increases human cytochrome P450 2C9 activity; hit rate 1.4% among 96,000; recombinant CYP2C9, luciferin-H conversion, luminescence; stronger effect = higher value; factor 1 = untreated enzyme, 0 = blocked; P11712; activation factor at 5 µM;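 active = activation factor of 2 or more for CYP2C9 at a 5 µM dose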;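 note: 0 = sulfaphenazole-blocked wells and 1 = vehicle-only wells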
PostGolgi yeast: growth inhibition of a yeast mutant, post-Golgi transport screen | post-Golgi transport phenotypic cell assay | inhibition, % at 10 µM | hit rate 0.9% among 98,000;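 note: yeast cells grown in 1536-well plates; yeast grown about 18 h at 30C before absorbance read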
PostGolgi ctrl: yeast control strain growth, post-Golgi counter-screen; efflux-deficient yeast background strain, growth absorbance A615, 16 h; inhibition, % at 10 µM; hit rate 5% among 98,000; AID 738
* = called active by the depositor; · = no result given. Cut-off read from the data, not from the text of the source, unless noted: active = inhibition above about 30%; inactive = the rest.

SMILES	CYP2C19 act	CYP2C19 inh	CYP2C9 inh	CYP2C9 activ	PostGolgi yeast	PostGolgi ctrl
COc1ccc(N2C(=O)CC(=O)NC2=O)cc1	0.9	6.2	10.9	0.9	-9.2	0.5
COc1ccc2c(c1)CC1(CN2C)C(=O)NC(=O)N(c2ccc(F)cc2)C1=O (configuration not stated)	0.8	19.3	70.7*	0.3	23.1	-8.8
CN(C=O)CP(=O)(O)CN(C)C=O	0.7	31.0	1.4	1	-10.1	18.7
CCCCn1c(O)c(C(C)=Nc2ccc(OCC)cc2)c(=O)[nH]c1=O	0.8	25.0	42.9	0.6	52.4*	26.0
Cc1c(C(=O)N2CCC3(CC2)OCCO3)sc2ncnc(N3CCN(c4ccccn4)CC3)c12	0.4	61.8*	87.0*	0.1	8.9	-12.6
Cc1cccc(N2C(=O)CC(=O)NC2=O)c1	1.1	-9.9	-8.6	1.1	5.1	13.9
CCCCCCCSc1cc(OC)c(CCN(C)C)cc1OC	0.3	66.9*	-1.0	1	4.0	84.1*
CCCCCCCC(=O)NC(Oc1ccccc1[N+](=O)[O-])C(Cl)(Cl)Cl (configuration not stated)	0.7	26.3	28.5	0.7	4.6	8.8
Clc1ccc(-c2nc3ccc(Cl)cn3c2CN2CCOCC2)cc1	0.2	76.8*	63.6*	0.4	-2.1	12.6
Cc1cccc(N2C(=O)NC(=O)C3(Cc4cc(C)ccc4N(C)C3)C2=O)c1 (configuration not stated)	0.9	13.4	63.4*	0.4	-0.3	6.0
O=C1NC(=O)C(CCc2ccncc2)(c2ccccc2)C(=O)N1	0.4	55.3*	93.1*	0.1	29.7	2.1
CCCNC(=O)c1c(N)n(Cc2ccc3c(c2)OCO3)c2nc3ccccc3nc12	1	4.7	17.1	0.8	0.3	3.4
CCOP(=O)(OCC)C(C)(C)NC(=O)C(Cl)(Cl)Cl	0.6	36.9	4.5	1	0.9	2.4
Nc1ccc(C2(c3ccc(N)cc3)CN3CCC2CC3)cc1	1.1	-13.5	-5.4	1.1	-9.0	8.3
Cc1ccc(-n2c(O)c(C=NC3CCCC3)c(=O)[nH]c2=O)c(C)c1	0.1	94.3*	10.5	0.9	-4.9	-1.0
Cc1cc(OCC(=O)O)c2c3c(c(=O)oc2c1)CCCC3	1	1.1	9.0	0.9	10.0	8.8
CCCCn1c(O)c(C(C)=NCCN2CCCCC2)c(=O)[nH]c1=O	1	2.6	3.8	1	-7.3	5.5
O=c1c2ccccc2nc(-c2ccco2)n1-c1ccncc1	1	1.3	0.5	1	12.5	-4.9
COc1ccc(CCNCc2ccncc2)cc1	0.1	90.3*	71.8*	0.3	5.5	1.4
CC(Cc1ccccc1)[n+]1cc(/N=C(\[O-])N(C)C)on1 (configuration not stated)	1	-2.6	20.4	0.8	-1.0	7.2
COc1ccc(OC)c(N2C(=O)NC(=O)C(CCc3ccncc3)(CCc3ccncc3)C2=O)c1	·	·	·	·	-3.6	14.3
CCCCN1C(=O)NC(=O)C2(Cc3c(nc4c(C)cccn4c3=O)N3CCc4ccccc4C32)C1=O (configuration not stated)	0.2	76.9*	88.8*	0.1	1.0	39.4*
COc1ccc2c(c1)c(C(=O)O)c(C)n2CC(C)C	0.2	84.7*	6.3	0.9	-2.1	1.1
COc1ccc2c(c1)CC1(CN2C)C(=O)NC(=O)N(c2ccc(C)cc2)C1=O (configuration not stated)	0.9	14.4	62.2*	0.4	0.6	9.9
COc1ccc(CCNC(C)CCc2ccc(OC)cc2)cc1 (configuration not stated)	0.4	55.1*	-1.6	1	-3.1	23.0
COc1cc(OC)cc(-n2nc(C(=O)N3CCC4(CC3)OCCO4)c3ccccc3c2=O)c1	1	-4.2	16.5	0.8	4.2	-0.1
Cc1nc2cc(C(F)(F)F)ccc2n1C1CCN(Cc2nnnn2Cc2cccs2)CC1	0.8	24.2	78.9*	0.2	-5.9	-1.1
CCN1CCN(C(=O)COc2ccc3c(c2)C(=O)CC2(CCN(C(C)=O)CC2)O3)CC1	1	3.0	11.7	0.9	0.3	5.5
